Laboratory results published in ChEMBL document CHEMBL2218924, “A broad activity screen in support of a chemogenomic map for kinase signalling research and drug discovery” (Biochem J, 2013).

Experiments:
[1] = target: T1, Serine/threonine-protein kinase TBK1 (Homo sapiens) (UniProt Q9UHD2); details: at 10 µM
T1 sequence (whole entry): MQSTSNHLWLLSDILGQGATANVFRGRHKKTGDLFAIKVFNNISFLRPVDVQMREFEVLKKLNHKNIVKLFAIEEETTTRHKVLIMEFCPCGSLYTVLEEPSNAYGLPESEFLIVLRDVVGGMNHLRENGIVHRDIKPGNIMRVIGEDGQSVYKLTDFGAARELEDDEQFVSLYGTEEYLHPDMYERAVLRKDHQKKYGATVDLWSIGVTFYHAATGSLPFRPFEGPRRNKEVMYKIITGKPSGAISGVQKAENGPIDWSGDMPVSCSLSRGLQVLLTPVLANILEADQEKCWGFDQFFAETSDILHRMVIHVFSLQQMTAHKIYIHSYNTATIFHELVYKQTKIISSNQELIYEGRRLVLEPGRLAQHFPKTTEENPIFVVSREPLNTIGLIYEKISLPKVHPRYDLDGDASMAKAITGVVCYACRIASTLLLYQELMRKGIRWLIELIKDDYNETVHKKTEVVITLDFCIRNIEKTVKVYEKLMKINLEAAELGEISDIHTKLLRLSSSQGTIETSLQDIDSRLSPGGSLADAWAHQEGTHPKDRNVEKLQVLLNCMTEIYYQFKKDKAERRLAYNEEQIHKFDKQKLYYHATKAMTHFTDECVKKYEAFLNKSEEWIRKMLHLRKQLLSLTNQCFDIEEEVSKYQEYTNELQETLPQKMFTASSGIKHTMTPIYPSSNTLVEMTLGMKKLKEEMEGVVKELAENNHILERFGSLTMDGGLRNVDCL

[2] = target: T2, TGF-beta receptor type-1 (Homo sapiens) (UniProt P36897); details: at 1 µM
T2 sequence (whole entry): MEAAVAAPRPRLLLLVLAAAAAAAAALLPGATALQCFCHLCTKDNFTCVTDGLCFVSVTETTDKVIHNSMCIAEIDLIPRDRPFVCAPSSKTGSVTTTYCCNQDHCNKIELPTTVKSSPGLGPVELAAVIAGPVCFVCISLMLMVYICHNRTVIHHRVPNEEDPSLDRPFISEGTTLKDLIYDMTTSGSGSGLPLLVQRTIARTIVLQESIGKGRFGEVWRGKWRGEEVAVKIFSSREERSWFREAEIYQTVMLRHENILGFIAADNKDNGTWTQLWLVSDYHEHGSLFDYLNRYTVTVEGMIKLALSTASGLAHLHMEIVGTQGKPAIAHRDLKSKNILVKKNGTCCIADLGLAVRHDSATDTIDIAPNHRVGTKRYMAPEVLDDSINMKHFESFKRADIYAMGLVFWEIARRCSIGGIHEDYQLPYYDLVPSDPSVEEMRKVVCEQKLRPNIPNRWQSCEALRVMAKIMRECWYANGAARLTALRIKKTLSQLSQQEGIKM

[3] = target: T2, TGF-beta receptor type-1 (Homo sapiens); details: at 10 µM
[4] = target: Insulin-like growth factor 1 receptor (Homo sapiens) (UniProt P08069); details: at 1 µM
[5] = target: Insulin-like growth factor 1 receptor (Homo sapiens) (UniProt P08069); details: at 10 µM
[6] = target: T3, Inhibitor of nuclear factor kappa-B kinase subunit alpha (Homo sapiens) (UniProt O15111); details: at 1 µM
T3 sequence (whole entry): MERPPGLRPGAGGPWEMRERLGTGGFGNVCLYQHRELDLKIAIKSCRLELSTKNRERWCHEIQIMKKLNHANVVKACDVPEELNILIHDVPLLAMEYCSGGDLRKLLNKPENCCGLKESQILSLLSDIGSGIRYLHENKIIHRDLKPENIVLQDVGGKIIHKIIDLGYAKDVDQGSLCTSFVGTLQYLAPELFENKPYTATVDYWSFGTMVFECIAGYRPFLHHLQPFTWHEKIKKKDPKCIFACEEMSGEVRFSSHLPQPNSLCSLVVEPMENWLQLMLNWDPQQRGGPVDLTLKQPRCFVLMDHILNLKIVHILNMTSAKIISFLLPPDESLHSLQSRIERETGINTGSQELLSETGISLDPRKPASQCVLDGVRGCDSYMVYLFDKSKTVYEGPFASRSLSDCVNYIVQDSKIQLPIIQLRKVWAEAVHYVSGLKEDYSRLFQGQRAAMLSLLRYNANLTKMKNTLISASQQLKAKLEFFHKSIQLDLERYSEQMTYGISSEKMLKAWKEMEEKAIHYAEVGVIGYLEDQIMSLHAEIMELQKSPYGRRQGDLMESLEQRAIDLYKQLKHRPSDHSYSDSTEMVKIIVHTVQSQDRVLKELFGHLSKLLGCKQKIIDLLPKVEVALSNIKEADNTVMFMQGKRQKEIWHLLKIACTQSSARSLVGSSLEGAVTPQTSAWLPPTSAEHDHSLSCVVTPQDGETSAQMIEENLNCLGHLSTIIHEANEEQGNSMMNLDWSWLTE

[7] = target: T3, Inhibitor of nuclear factor kappa-B kinase subunit alpha (Homo sapiens); details: at 10 µM
[8] = target: Interleukin-1 receptor-associated kinase 1 (Homo sapiens) (UniProt P51617); details: at 1 µM
[9] = target: Interleukin-1 receptor-associated kinase 1 (Homo sapiens) (UniProt P51617); details: at 10 µM
[10] = target: T4, Interleukin-1 receptor-associated kinase 4 (Homo sapiens) (UniProt Q9NWZ3); details: at 1 µM
T4 sequence (whole entry): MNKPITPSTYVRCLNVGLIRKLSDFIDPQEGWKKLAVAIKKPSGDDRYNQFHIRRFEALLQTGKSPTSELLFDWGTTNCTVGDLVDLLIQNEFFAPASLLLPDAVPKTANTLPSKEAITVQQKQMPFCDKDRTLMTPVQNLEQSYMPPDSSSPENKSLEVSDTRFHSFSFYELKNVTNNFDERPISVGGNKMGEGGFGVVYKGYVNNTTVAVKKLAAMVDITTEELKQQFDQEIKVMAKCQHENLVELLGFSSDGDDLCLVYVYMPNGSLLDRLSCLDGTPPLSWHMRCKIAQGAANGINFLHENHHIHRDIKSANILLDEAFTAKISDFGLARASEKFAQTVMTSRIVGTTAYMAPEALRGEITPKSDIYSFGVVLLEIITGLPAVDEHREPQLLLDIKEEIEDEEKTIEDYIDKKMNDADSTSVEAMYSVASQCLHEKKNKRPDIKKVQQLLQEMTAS

[11] = target: T4, Interleukin-1 receptor-associated kinase 4 (Homo sapiens); details: at 10 µM
[12] = target: T5, Tyrosine-protein kinase ITK/TSK (Homo sapiens) (UniProt Q08881); details: at 1 µM
T5 sequence (whole entry): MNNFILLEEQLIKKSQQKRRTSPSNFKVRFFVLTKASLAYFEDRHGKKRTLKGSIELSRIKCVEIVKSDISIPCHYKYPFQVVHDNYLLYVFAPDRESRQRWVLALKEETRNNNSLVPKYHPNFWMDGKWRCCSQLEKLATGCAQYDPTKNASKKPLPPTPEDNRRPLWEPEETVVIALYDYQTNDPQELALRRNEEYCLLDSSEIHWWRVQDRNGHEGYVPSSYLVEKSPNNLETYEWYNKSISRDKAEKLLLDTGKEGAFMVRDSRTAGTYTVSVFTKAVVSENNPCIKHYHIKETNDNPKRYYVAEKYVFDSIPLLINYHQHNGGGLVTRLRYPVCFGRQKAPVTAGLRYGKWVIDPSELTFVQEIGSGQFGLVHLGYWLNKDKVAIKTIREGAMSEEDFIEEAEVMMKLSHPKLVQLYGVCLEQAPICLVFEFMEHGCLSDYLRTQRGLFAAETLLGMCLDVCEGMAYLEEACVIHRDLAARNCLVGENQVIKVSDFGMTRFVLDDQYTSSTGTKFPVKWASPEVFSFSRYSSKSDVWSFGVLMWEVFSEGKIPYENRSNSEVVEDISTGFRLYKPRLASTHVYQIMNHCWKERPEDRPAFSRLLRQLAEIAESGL

[13] = target: Insulin receptor-related protein (Homo sapiens) (UniProt P14616); details: at 1 µM
[14] = target: Insulin receptor-related protein (Homo sapiens) (UniProt P14616); details: at 10 µM
[15] = target: T6, Inhibitor of nuclear factor kappa-B kinase subunit beta (Homo sapiens) (UniProt O14920); details: at 1 µM
T6 sequence (whole entry): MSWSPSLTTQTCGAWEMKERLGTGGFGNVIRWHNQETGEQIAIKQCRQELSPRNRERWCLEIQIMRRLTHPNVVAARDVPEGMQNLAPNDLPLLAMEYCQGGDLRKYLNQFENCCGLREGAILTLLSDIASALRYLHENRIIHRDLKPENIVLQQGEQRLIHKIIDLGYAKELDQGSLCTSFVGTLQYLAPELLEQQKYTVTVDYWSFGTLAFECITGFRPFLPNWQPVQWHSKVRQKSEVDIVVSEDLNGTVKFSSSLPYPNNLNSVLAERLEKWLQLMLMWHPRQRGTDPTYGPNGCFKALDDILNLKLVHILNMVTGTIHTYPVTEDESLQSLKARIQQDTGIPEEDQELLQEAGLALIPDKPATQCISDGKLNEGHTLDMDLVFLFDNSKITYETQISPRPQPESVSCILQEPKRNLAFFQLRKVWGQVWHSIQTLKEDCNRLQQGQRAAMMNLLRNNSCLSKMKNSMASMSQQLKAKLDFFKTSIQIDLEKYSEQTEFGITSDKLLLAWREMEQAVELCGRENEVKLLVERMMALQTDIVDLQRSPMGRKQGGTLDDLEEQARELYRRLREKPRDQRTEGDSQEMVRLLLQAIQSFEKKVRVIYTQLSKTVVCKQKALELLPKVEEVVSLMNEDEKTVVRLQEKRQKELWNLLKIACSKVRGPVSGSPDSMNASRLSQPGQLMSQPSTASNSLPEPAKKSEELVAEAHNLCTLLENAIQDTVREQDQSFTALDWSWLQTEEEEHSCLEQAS

[16] = target: T6, Inhibitor of nuclear factor kappa-B kinase subunit beta (Homo sapiens); details: at 10 µM
[17] = target: Insulin receptor (Homo sapiens) (UniProt P06213); details: at 1 µM
[18] = target: Insulin receptor (Homo sapiens) (UniProt P06213); details: at 10 µM
[19] = target: Insulin receptor (Homo sapiens) (UniProt P06213); details: at 1 µM; remark: listed apart in the source
[20] = target: Insulin receptor (Homo sapiens) (UniProt P06213); details: at 10 µM; remark: listed apart in the source

Chain of Insulin receptor-related protein (Homo sapiens) (P14616 27-742 limits assumed): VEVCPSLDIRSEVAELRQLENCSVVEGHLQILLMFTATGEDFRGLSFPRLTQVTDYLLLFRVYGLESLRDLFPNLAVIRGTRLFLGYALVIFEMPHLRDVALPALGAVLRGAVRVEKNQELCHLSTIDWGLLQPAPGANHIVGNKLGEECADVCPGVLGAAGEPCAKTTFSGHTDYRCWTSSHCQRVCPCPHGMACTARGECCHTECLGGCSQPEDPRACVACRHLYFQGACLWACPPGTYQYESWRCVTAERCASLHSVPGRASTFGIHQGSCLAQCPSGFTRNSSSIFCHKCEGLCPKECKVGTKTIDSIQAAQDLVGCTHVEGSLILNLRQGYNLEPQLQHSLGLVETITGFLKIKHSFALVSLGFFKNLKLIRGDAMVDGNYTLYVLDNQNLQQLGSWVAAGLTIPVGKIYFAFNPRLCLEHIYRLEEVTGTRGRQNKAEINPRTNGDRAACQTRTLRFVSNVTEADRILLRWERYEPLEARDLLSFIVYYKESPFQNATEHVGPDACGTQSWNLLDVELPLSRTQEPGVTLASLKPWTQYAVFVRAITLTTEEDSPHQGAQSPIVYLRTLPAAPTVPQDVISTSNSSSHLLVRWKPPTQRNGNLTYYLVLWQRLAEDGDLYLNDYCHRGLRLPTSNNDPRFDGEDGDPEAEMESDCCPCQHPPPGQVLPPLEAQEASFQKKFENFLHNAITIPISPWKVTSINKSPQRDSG
Chain of Insulin receptor-related protein (Homo sapiens) (P14616 747-1297 limits assumed): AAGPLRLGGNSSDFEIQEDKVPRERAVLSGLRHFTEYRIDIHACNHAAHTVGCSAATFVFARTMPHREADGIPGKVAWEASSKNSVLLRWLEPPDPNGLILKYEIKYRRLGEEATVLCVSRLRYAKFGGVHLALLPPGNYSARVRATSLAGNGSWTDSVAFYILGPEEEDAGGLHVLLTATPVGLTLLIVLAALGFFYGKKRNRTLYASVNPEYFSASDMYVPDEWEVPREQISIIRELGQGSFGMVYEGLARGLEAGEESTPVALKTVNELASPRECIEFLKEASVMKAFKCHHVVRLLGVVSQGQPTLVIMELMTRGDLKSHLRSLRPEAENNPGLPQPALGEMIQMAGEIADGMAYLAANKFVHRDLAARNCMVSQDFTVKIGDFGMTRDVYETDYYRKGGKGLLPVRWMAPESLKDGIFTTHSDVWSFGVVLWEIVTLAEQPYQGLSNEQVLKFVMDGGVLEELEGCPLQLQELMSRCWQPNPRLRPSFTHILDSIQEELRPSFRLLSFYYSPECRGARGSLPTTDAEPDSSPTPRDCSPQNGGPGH
Chain of Insulin-like growth factor 1 receptor (Homo sapiens) (P08069 31-736 limits assumed): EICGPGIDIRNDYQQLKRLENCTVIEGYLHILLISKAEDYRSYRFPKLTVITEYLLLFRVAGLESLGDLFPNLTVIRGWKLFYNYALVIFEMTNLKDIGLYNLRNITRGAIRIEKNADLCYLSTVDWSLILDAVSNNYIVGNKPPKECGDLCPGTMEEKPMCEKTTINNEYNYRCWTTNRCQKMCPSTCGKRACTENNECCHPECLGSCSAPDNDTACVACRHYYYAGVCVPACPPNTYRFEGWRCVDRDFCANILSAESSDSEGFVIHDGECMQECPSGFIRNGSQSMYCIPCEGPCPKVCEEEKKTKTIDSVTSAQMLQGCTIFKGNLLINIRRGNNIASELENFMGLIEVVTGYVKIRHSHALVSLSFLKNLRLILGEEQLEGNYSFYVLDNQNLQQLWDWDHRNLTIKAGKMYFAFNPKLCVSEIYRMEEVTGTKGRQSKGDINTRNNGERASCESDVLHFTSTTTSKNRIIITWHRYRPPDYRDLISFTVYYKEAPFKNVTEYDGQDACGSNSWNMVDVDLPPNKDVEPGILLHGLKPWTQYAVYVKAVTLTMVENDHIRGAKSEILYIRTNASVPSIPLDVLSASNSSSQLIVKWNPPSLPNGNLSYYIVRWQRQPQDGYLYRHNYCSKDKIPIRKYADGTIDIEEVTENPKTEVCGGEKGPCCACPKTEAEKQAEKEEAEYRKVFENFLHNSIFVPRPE
Chain of Insulin-like growth factor 1 receptor (Homo sapiens) (P08069 741-1367 limits assumed): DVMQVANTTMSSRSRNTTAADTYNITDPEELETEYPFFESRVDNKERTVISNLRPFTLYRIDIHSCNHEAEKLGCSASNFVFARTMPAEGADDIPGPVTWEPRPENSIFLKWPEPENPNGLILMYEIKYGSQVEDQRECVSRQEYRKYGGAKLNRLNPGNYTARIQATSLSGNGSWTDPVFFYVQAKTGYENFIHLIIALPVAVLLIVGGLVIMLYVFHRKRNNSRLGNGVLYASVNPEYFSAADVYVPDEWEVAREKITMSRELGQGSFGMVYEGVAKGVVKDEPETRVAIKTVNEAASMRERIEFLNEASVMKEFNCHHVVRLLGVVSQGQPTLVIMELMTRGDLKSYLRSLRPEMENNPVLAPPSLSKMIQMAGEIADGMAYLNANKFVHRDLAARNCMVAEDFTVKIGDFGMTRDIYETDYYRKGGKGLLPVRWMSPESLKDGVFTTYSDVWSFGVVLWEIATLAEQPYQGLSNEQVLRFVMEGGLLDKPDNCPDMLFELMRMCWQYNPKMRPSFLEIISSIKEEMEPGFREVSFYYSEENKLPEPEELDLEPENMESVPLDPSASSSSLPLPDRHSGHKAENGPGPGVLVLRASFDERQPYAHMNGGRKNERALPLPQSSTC
Chain of Insulin receptor (Homo sapiens) (P06213 28-758 limits assumed): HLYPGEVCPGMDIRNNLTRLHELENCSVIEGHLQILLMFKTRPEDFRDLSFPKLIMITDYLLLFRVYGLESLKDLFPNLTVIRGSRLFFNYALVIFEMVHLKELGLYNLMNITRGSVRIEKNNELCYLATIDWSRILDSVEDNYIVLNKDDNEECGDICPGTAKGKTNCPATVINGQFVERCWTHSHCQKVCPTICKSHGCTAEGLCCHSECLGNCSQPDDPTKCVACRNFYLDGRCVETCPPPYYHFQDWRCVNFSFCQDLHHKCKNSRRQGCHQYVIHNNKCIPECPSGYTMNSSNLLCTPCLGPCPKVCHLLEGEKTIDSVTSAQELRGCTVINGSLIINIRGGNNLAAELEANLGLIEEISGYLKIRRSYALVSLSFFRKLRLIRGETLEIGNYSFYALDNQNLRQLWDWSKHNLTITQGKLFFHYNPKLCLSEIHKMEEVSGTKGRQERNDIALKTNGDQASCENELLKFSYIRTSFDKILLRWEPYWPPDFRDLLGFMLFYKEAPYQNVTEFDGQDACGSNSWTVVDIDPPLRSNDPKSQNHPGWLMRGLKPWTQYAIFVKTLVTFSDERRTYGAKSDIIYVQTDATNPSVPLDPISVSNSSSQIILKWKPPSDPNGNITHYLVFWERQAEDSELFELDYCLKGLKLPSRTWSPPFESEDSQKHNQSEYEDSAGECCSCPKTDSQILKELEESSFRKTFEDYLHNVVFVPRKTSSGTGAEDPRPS
Chain of Insulin receptor (Homo sapiens) (P06213 763-1382 limits assumed): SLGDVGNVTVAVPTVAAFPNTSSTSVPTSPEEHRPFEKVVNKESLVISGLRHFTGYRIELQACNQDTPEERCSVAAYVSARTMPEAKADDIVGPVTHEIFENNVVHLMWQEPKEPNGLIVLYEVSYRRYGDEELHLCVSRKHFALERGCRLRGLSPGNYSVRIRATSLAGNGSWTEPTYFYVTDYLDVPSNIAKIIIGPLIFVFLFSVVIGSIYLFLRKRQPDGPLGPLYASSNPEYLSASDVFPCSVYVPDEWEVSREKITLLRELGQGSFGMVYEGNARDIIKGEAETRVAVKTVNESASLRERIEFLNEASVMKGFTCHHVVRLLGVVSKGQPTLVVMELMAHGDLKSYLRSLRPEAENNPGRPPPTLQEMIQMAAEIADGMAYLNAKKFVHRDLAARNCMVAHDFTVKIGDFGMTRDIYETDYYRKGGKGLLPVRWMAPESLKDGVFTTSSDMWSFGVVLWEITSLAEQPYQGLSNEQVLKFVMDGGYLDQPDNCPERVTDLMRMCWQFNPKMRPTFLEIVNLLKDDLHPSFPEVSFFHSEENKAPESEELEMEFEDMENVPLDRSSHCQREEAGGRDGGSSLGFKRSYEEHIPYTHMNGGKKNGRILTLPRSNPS
Chain of Interleukin-1 receptor-associated kinase 1 (Homo sapiens) (P51617 whole entry, looked up): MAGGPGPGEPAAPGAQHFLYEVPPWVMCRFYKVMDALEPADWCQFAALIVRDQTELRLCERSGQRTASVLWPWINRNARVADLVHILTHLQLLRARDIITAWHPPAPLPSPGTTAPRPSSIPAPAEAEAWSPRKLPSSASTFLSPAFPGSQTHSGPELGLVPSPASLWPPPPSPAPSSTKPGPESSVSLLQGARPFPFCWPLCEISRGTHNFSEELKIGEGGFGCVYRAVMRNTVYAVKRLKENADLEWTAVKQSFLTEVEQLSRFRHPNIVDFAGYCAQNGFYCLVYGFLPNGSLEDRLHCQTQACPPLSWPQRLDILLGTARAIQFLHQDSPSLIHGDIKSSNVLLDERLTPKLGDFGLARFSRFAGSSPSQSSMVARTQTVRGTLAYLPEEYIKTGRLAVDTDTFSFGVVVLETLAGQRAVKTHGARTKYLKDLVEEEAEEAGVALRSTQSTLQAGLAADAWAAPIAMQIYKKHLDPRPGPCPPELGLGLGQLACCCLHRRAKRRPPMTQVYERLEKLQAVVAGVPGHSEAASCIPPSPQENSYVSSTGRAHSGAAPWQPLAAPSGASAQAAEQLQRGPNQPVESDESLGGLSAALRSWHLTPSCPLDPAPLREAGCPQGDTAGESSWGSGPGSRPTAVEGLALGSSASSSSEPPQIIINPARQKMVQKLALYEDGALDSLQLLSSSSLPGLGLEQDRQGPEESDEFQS

Row | SMILES | residual activity [1] [%] | residual activity [2] [%] | residual activity [3] [%] | residual activity [4] [%] | residual activity [5] [%] | residual activity [6] [%] | residual activity [7] [%] | residual activity [8] [%] | residual activity [9] [%] | residual activity [10] [%] | residual activity [11] [%] | residual activity [12] [%] | residual activity [13] [%] | residual activity [14] [%] | residual activity [15] [%] | residual activity [16] [%] | residual activity [17] [%] | residual activity [18] [%] | residual activity [19] [%] | residual activity [20] [%]
1 | CCCCc1c(-c2ccc(O)cc2)[nH]c2nccnc12 | 35 | 91 | 46 | 65 | 66 | 90 | 81 | 52 | 53 | 71 | 26 | 93 |  |  |  |  |  |  |  | 
2 | CC(C)N(CCC(=O)c1ccc2ccccc2c1)Cc1ccccc1 | 51 | 76 | 74 |  |  |  |  | 83 | 77 |  |  |  | 131 | 82 |  |  |  |  |  | 
3 | Nc1ncnc2[nH]nc(Nc3ccc(F)cc3)c12 | 58 | 107 | 74 | 109 | 112 | 105 |  | 93 | 101 |  | 58 | 103 | 124 | 106 | 115 | 108 | 141 | 103 | 97 | 90
4 | O=c1cc(N2CCOCC2)oc2c1ccc1ccccc12 | 71 | 89 | 88 |  |  |  |  | 83 | 88 | 96 | 88 | 96 |  | 98 | 96 | 94 | 108 | 91 | 103 | 97
5 | COc1cc2ncnc(Nc3cccc(Cl)c3)c2cc1OC | 59 | 100 | 103 | 115 |  |  |  | 84 | 35 | 64 | 5 | 100 | 105 | 102 |  |  | 110 |  |  | 
6 | CCN1/C(=C/C(C)=O)Sc2ccc(OC)cc21 | 51 |  |  |  |  |  |  |  |  |  |  |  |  |  |  |  |  |  |  | 
7 | COc1ccc(COc2ccc(Cc3cnc(N)nc3N)cc2OC)cc1 | 58 | 79 | 77 |  |  |  |  | 76 | 67 |  |  | 100 | 137 | 82 | 109 |  |  |  |  | 
8 | O=C1Nc2ccc(Cl)cc2/C1=C/c1cc(Cl)c(O)c(Cl)c1 | 38 | 79 | 42 |  |  |  | 88 | 84 | 81 | 75 | 51 |  | 111 | 74 | 100 | 67 | 96 | 63 | 95 | 57
